From PubChem
Rv3671c inh: Rv3671c (M. tuberculosis) protease inhibition | 320,000 tested, 0.048% active | inhibition, % at 5.96 µM | P9WHR9; in the data active = inhibition above about 38%;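 also: extracellular domain of Rv3671c used as enzyme; 0% = enzyme with DMSO and 100% = no enzyme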
Mtb UGM inh: inhibitors of M. tuberculosis UDP-galactopyranose mutase. P9WIQ1. purified UGM, fluorescence polarization probe displacement. inhibition, % at 10 µM. 320,000 tested, 0.06% active; in the data active = inhibition above about 10%, passing the limit was not always enough
Mtb betalactam: beta-lactam sensitization of Mtb H37Rv; M. tuberculosis H37Rv growth with meropenem, percent inhibition; inhibition, % at 25 µM; 330,000 tested, 0.27% active; call rule not given here;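 also: growth measured after seven days incubation then overnight dye step; 0% = bacteria only wells and 100% = bacteria with antibiotic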
RecA splice inh: blocks M. tuberculosis RecA intein splicing. P9WHJ3. cell-free RecA intein splicing, fluorescence. inhibition, % (no concentration beside the values). 290,000 tested, 0.75% active. AID 2221; in the data active = inhibition above about 30%;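 also: 0% = vehicle wells and 100% = reference inhibitor control wells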
Target sequence (P9WHJ3 whole entry, looked up, canonical isoform): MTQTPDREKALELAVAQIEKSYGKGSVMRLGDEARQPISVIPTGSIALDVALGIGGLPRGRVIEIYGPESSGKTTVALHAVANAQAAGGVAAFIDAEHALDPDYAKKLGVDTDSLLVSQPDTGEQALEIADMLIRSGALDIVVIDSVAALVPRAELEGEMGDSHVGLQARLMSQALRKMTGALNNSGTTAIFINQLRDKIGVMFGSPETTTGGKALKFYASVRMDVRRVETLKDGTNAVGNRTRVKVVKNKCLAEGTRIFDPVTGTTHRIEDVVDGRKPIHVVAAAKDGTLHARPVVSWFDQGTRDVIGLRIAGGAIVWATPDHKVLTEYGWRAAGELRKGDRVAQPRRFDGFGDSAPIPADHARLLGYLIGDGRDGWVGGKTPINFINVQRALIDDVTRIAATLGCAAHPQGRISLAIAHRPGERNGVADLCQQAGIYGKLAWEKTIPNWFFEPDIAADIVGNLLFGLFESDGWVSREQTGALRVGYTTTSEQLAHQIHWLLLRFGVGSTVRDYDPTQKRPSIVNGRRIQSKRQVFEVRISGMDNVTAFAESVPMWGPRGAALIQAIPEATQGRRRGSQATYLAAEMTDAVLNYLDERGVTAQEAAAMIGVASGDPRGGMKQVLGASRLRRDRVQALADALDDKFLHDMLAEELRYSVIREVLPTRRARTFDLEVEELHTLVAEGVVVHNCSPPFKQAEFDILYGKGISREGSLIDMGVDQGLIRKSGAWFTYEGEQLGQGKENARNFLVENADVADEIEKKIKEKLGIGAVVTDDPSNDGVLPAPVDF
Mtb hypoxia inh: Mtb hypoxia fluorescent reporter inhibition | fluorescence inhibition, % (test concentration not listed) | 300,000 tested, 0.1% active | M. tuberculosis hypoxia-regulated fluorescent reporter, fluorescence | AID 1159583; in the data active = fluorescence inhibition mostly above about 23%, no sharp cut-off; inactive = mostly below about 17%
FadD28 binding: M. tuberculosis FadD28 bisubstrate binding inhibition. FadD28 bisubstrate probe binding, fluorescence polarization. inhibition, % at 12.5 µM. 360,000 tested, 0.22% active. AID 588549; in the data active = inhibition above about 8.5%, passing the limit was not always enough
* = called active by the depositor; nt = no result given. Hits are enriched below; roughly 0.92% of the tested compounds scored in any of these assays.

SMILES	Rv3671c inh	Mtb UGM inh	Mtb betalactam	RecA splice inh	Mtb hypoxia inh	FadD28 binding
CCc1ccc2c(c1)C(NC(C)=O)C(=O)N2CC (stereo not drawn)	-2.8	1.0	-4.3	1.4	11.2	-0.2
COc1ccc(C2C(C(=O)c3cccs3)=C(O)C(=O)N2c2nncs2)cc1 (stereo not drawn)	-0.5	13.4*	-3.1	6.2	-0.9	-9.2
COc1cc(/C=C(\C#N)C(=O)Nc2ccc3c(c2)OCCO3)ccc1O	4.1	-2.1	-8.2	31.7*	nt	-0.9
COc1cc(/C=C2\CC/C(=C\c3cc(OC)c(OC)c(OC)c3)C2=O)cc(OC)c1OC	-18.6	-0.2	84.2	-1.9	nt	-2.4
O=[N+]([O-])c1ccc(CNc2ccc(Cl)cc2)s1	-10.3	0.2	2.1	5.0	15.7	10.1*
COc1ccccc1/C=C/C1(C(=O)NC2CCCC2)CC(=O)N1c1ccc(C)cc1 (stereo not drawn)	-4.4	-0.8	-7.2	34.4*	7.4	-1.0
Cc1[nH][nH]c(=O)c1C(c1ccc(O)c([N+](=O)[O-])c1)c1c(C)[nH][nH]c1=O	-10.1	-0.7	3.9	-3.4	nt	0.2
COC(=O)c1ccc(NC(=O)N2CCCC(C(=O)c3ccccc3OC)C2)cc1 (stereo not drawn)	-16.8	0.3	0.1	1.3	0.9	1.7
O=C(O)c1ccc(NC2=C(N3CCOCC3)C(=O)c3ccccc3C2=O)cc1	-105.0	0.7	8.6	4.2	-3.8	-2.7
COC(=O)CCC(=O)OC1(C)C(=O)C2=COC(c3ccc(OC)cc3)=CC2=C(Br)C1=O (stereo not drawn)	0.9	-1.7	-2.7	-2.5	nt	nt
Cc1ccc(S(=O)(=O)N[C@@H](CCCCN)C(=O)CCl)cc1	-1.8	-0.5	1.2	50.4*	nt	-2.4
CCN(CC(=O)NCc1ccc(Cl)cc1)C(=O)c1cccc(S(=O)(=O)Nc2ccc(OC)cc2)c1	-1.0	-5.8	-5.9	1.2	5.2	-4.2
Cc1[nH][nH]c(=O)c1[C@@H](c1ccccc1[N+](=O)[O-])C(C#N)C#N	-1.8	-0.5	-5.9	62.0*	1.1	-1.4
COc1ccc(N2C(=O)NC(=O)/C(=C/c3ccc([N+](=O)[O-])s3)C2=O)cc1	-16.4	0.3	100.1	5.0	1.3	35.0*
COc1ccc(NC(=O)CCCN2C(=O)/C(=C\c3ccco3)SC2=S)cc1	-7.8	-3.4	-1.0	3.6	12.8	1.4
O=C(CN1C(=O)/C(=C/c2ccco2)SC1=S)Nc1ccc(C(=O)O)c(O)c1	-10.6	0.7	6.7	13.6	3.2	23.1*
CC1=NN(c2cccc(C(=O)O)c2)C(=O)/C1=C\C=C\c1ccco1	2.2	-0.4	1.8	3.8	-3.7	11.3*
CCN1C(=O)c2ccc(-c3nc4ccccc4c(=O)o3)cc2C1=O	-2.3	1.7	-0.1	0.6	4.0	-1.0
Cc1ccc(NC(=O)CN2C(=O)N/C(=C/c3ccco3)C2=O)cc1	-2.3	-0.9	-7.6	10.5	nt	-1.9
CCOc1ccccc1C=NNC(=O)Cc1csc(Nc2cccc(C(F)(F)F)c2)n1	nt	nt	nt	nt	0.6	nt
O=C(Nc1cccc(OC(=O)c2ccc(Br)o2)c1)c1ccccc1	9.9	0.5	-3.5	43.2*	4.1	-2.6
COC(=O)c1c(C)oc2ccc(N(C(=O)c3ccncc3)S(=O)(=O)c3ccc(C)cc3)cc12	-22.8	0.0	5.2	12.4	1.3	-7.8
COc1ccc(Nc2nc(C)c(C(C)=O)s2)cc1	nt	nt	nt	nt	nt	-0.7
Cc1ccc(NC(=O)CN2C(=O)S/C(=C\c3cc(C)n(-c4ccc(C(=O)O)cc4)c3C)C2=O)cc1	-3.6	-1.2	-0.7	-5.2	-7.0	59.9*
Cc1cccc(NC(=S)N=Nc2c(O)n(C)c3ccc(S(=O)(=O)N4CCOCC4)cc23)c1	-2.2	-0.4	7.4	2.5	10.2	-2.3
SMILES	Rv3671c inh	Mtb UGM inh	Mtb betalactam	RecA splice inh	Mtb hypoxia inh	FadD28 binding
O=C1/C(=C/C=C/c2ccco2)SC(=S)N1c1ccc(O)cc1	14.9	-1.1	87.4	15.8	6.2	17.7*
COc1cccc(NC(=O)Nc2ccncc2)c1	-8.1	2.3	-3.9	nt	3.6	-0.8
Cc1[nH]c(=S)c(C#N)c(C)c1Cc1ccc(Cl)cc1Cl	-0.7	-0.2	-3.9	1.2	9.9	-1.4
O=C(Nc1cccc(-c2nc3ccccc3[nH]2)c1)c1cccc(NC(=O)c2ccco2)c1	-138.4	-0.8	-4.1	-18.8	-1.7	17.4*
CN1CCN(C(=O)c2ccc(Cl)c(S(=O)(=O)N3CCCCCC3)c2)CC1	9.7	-0.6	2.8	-3.1	14.0	-0.5
COc1cc(-c2cc(C(=O)Nc3ccncc3)c3ccccc3n2)cc(OC)c1OC	-0.8	-3.6	14.9	nt	21.7*	-3.6
